According to the supplement of paper PMC10981050:
Where “and” joins values, the source holds several entries; their conditions need not be identical. Identical values can stand only once. Counter-ions that a name gives are not always drawn.

What was measured:
Assay in all cases: cell viability relative to vehicle control; higher = less cytotoxic
Settings in all cases: 10 µM
K562 = system: K562
Procedure, shortened: (§1)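 CRISPR-edited mutant clones and isogenic wild-type clones from four leukaemia lines were screened against Selleck bioactive, kinase and epigenetic probe libraries, with identity-inconsistent compounds excluded. Each compound was acoustically dispensed at a single 10 µM dose into 384-well plates holding 2000 cells in 50 µL medium per well. After 48 h the supernatant was removed and CellTiter-Glo luminescence was read. Viability was expressed as percent of the on-plate vehicle control and analysed in Genedata Screener.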

MARIMO = system: MARIMO
Procedure, shortened: as §1

MOLM14 = system: MOLM14
Procedure, shortened: as §1

OCI-AML2 = system: OCI-AML2
Procedure, shortened: as §1

| Structure (SMILES) | cell viability (K562; SRSF2 genotype: SRSF2 P95H/wt) | cell viability (K562; SRSF2 genotype: SRSF2 wt/wt) [%] | cell viability (MARIMO; SRSF2 genotype: SRSF2 P95H/wt) [%] | cell viability (MARIMO; SRSF2 genotype: SRSF2 wt/wt) [%] | cell viability (MOLM14; SRSF2 genotype: SRSF2 P95H/wt) [%] | cell viability (MOLM14; SRSF2 genotype: SRSF2 wt/wt) [%] | cell viability (OCI-AML2; SRSF2 genotype: P95H/wt) [%] | cell viability (OCI-AML2; SRSF2 genotype: wt/wt) [%] |
| --- | --- | --- | --- | --- | --- | --- | --- | --- |
| COc1cccc(Nc2c(C(N)=O)cnc3c(C)cc(S(=O)(=O)c4cccc(C(=O)N(C)C)c4)cc23)c1 | 109% and 106% | 108 | 93.5 | 101 | 108 | 103 | 111 | 98.2 |
| O=C1c2c(O)cc(O)cc2O[C@H](c2cc(O)c(O)c(O)c2)[C@H]1O [Dihydromyricetin (Ampeloptin)] | 111% and 107% | 114 | 112 | 110 | 110 | 107 | 112 | 107 |
| O=c1c2ccccc2oc2ccccc12 [Xanthone (Genicide)] | 102% and 103% | 94.9 | 96.5 | 102 | 105 | 108 | 93.1 | 96.4 |
| C[C@H](CSC(=O)c1ccccc1)C(=O)N1C[C@@H](Sc2ccccc2)C[C@H]1C(=O)O [Zofenopril calcium] | 106% and 100% | 106 | 104 | 96.9 | 98.3 | 108 | 116 | 121 |
| Cc1cc(C)c(CN2CCc3c(Cl)cc(-c4c(C)noc4C)c(Cl)c3C2=O)c(=O)[nH]1 | 78.7% and 87.1% | 87.5 | 74.8 | 65.4 | 77.6 | 79.8 | 77.4 | 86.5 |
| COc1ccccc1OCC(O)CO (stereo not given) [Guaifenesin (Guaiphenesin)] | 106% and 104% | 107 | 103 | 108 | 107 | 109 | 105 | 118 |
| CCN=C1N[C@@H]2[C@@H](O)[C@H](O)[C@@H](CO)O[C@@H]2S1 [Thiamet G] | 99.9% and 104% | 101 | 103 | 106 | 92.8 | 99.8 | 101 | 107 |
| C[C@@H](C(=O)Nc1ccc(Cl)cc1)C1CCC(c2ccnc3ccc(F)cc23)CC1 (stereo not given in full) | 77% and 77.9% | 69.6 | 81 | 70.5 | 61.9 | 76.4 | 56.8 | 54.5 |
| C=CC(=O)N1CC(=Cc2ccc([N+](=O)[O-])cc2)C(=O)C(=Cc2ccc([N+](=O)[O-])cc2)C1 | 15.9% and 2.27% | 9.63 | 3.16 | 1.15 | 0.72 | 0.74 | 2.08 | 1.27 |
| N#CC(=Cc1ccc(O)c(O)c1)C(=O)NCc1ccccc1 [AG-490 (Tyrphostin B42)] | 101% and 99.8% | 91 | 78.5 | 92.8 | 95.9 | 103 | 90.4 | 93.7 |
| C[C@H](C[C@H](O)[C@@H](O)C(C)(C)O)C1=C2C[C@H](O)[C@H]3[C@@]4(C)CCC(=O)C(C)(C)[C@@H]4CC[C@]3(C)[C@@]2(C)CC1 [Alisol A] | 85.4% and 85.1% | 89.8 | 86.9 | 79.1 | 98.4 | 96.2 | 84.9 | 83.5 |
| CCC(=O)O[C@]1(C(=O)CCl)[C@@H](C)C[C@H]2[C@@H]3CCC4=CC(=O)C=C[C@]4(C)[C@@]3(F)[C@@H](O)C[C@@]21C [Clobetasol propionate] | 88.3% and 95.4% | 88.2 | 85.1 | 96.7 | 81.2 | 80.8 | 90.5 | 101 |
| O=C(O)c1ccc(O)cc1 [4-Hydroxybenzoic acid] | 93.3% and 100% | 98.8 | 93.4 | 97.5 | 98.4 | 99.5 | 87 | 102 |
| COc1cc(C[C@@H](CO[C@@H]2O[C@H](CO)[C@@H](O)[C@H](O)[C@H]2O)[C@H](CO[C@@H]2O[C@H](CO)[C@@H](O)[C@H](O)[C@H]2O)Cc2ccc(O)c(OC)c2)ccc1O [Secoisolariciresinol diglucoside] | 96.7% and 93.6% | 98.9 | 90 | 101 | 101 | 98.5 | 96.8 | 104 |
| CC(C)C[C@H](NC(=O)[C@@H](NC(=O)c1cccc(-c2ccccc2)n1)[C@@H](C)O)B(O)O | 2.12% and 2.65% | 3.78 | 0.85 | 2.98 | 0.49 | 0.44 | 0.41 | 2.11 |
| O=C(Nc1cccnc1)N1CCC(Cc2cccc(Oc3ccc(C(F)(F)F)cn3)c2)CC1 | 42% and 43.6% | 44.4 | 43.6 | 35.1 | 51.2 | 28.9 | 38.3 | 27.1 |
| CCOC(=O)OC(C)OC1=C(C(=O)Nc2ccccn2)N(C)S(=O)(=O)c2ccccc21 (stereo not given) [Ampiroxicam] | 96.8% and 104% | 92.4 | 101 | 95.9 | 93 | 95.9 | 104 | 96 |
| O=C(Oc1cc(S(=O)(=O)c2ccccc2)ccc1[N+](=O)[O-])c1ccc(Cl)cc1 | 104% and 109% | 106 | 106 | 103 | 104 | 107 | 114 | 115 |
| O=C(c1ccc(F)cc1)C1CCN(CCn2c(=O)[nH]c3ccccc3c2=O)CC1 [Ketanserin (Vulketan Gel)] | 98.1% and 104% | 103 | 102 | 106 | 107 | 107 | 105 | 109 |
| CC(OC(=O)OC1CCCCC1)OC(=O)C1=C(CSc2nnnn2CCN(C)C)CS[C@@H]2[C@H](NC(=O)Cc3csc(N)n3)C(=O)N12 (stereo not given in full) [Cefotiam Hexetil Hydrochloride] | 105% and 98.2% | 93.7 | 87.5 | 94.9 | 89.9 | 94.3 | 90 | 93.8 |
| CCN1CCN(C(=O)N[C@@H](C(=O)N[C@@H]2C(=O)N3C(C(=O)O)=C(CSc4nnnn4C)CS[C@H]23)c2ccc(O)cc2)C(=O)C1=O [Cefoperazone (Cefobid)] | 100% and 97.5% | 91.7 | 104 | 101 | 98.1 | 97.3 | 100 | 104 |
| O=Cc1ccc(O)c(O)c1 [3,4-Dihydroxybenzaldehyde] | 95.8% and 92.8% | 93.7 | 77.4 | 91.9 | 91.3 | 99.4 | 88.9 | 92.4 |

| Structure (SMILES) | cell viability (K562; SRSF2 genotype: SRSF2 P95H/wt) | cell viability (K562; SRSF2 genotype: SRSF2 wt/wt) [%] | cell viability (MARIMO; SRSF2 genotype: SRSF2 P95H/wt) [%] | cell viability (MARIMO; SRSF2 genotype: SRSF2 wt/wt) [%] | cell viability (MOLM14; SRSF2 genotype: SRSF2 P95H/wt) [%] | cell viability (MOLM14; SRSF2 genotype: SRSF2 wt/wt) [%] | cell viability (OCI-AML2; SRSF2 genotype: P95H/wt) [%] | cell viability (OCI-AML2; SRSF2 genotype: wt/wt) [%] |
| --- | --- | --- | --- | --- | --- | --- | --- | --- |
| CC(C)(O)C1CCC(C)(C2C(O)CC3(C)C4CC(OC5OC(CO)C(O)C(O)C5O)C5C(C)(C)C(OC6OCC(O)C(O)C6O)CCC56CC46CCC23C)O1 (stereo not given) [Astragaloside A] | 104% and 103% | 99.1 | 109 | 111 | 106 | 107 | 97.2 | 103 |
| O=C(O)c1cc(/N=N/c2ccc(S(=O)(=O)Nc3ccccn3)cc2)ccc1O [Sulfasalazine (Azulfidine)] | 99% and 96.4% | 94.4 | 96.3 | 101 | 93.7 | 98.9 | 96.4 | 103 |
| O=C(O)CCCCCCCC(O)C(O)CCCCCCO (stereo not given) [Aleuritic Acid] | 105% and 100% | 97.5 | 107 | 112 | 98.4 | 107 | 97.2 | 101 |
| CCOC(=O)[C@H](CCc1ccccc1)N[C@@H](C)C(=O)N1Cc2cc(OC)c(OC)cc2C[C@H]1C(=O)O [Moexipril HCl] | 93.9% and 103% | 104 | 110 | 105 | 106 | 109 | 104 | 95.9 |
| CC(=O)OC/C=C(\C)CCC=C(C)C [Geranyl acetate] | 102% and 95.2% | 107 | 104 | 112 | 99.2 | 111 | 97.2 | 103 |
| C[C@@H](O)[C@H]1C(=O)N2C(C(=O)OCOC(=O)C(C)(C)C)=C(SC3CN(C4=NCCS4)C3)[C@H](C)[C@H]12 [Tebipenem pivoxil (L-084)] | 99.2% and 99.3% | 90 | 90.5 | 84.3 | 88.7 | 95.2 | 103 | 97.2 |
| COC1C(O)C(O)C(O)C(O)C1O (stereo not given) [Sequoyitol] | 102% and 107% | 110 | 110 | 99.1 | 105 | 109 | 99.7 | 106 |
| O=C(NCCN1CCOCC1)Nc1ccc(C(=O)/C=C/c2cccc(N3CCOCC3)n2)cc1 | – | 15.2 | 21.2 | 19.2 | 1.13 | 1.01 | 5.44 | 16.6 |
| COc1cccc(-c2ccc(NC(=O)C3=C(C(=O)O)CCC3)c(F)c2)c1 [Vidofludimus] | – | 93.2 | 115 | 120 | 114 | 108 | 112 | 112 |
| Cc1ncc(CO)c(CO)c1O [Metadoxine] | 99.4% and 100% | 104 | 98.1 | 103 | 101 | 103 | 101 | 114 |
| CO[C@H]1C(=O)[C@]2(C)[C@@H](OC)C[C@H]3OC[C@@]3(OC(C)=O)[C@H]2[C@H](OC(=O)c2ccccc2)[C@]2(O)C[C@H](OC(=O)[C@H](O)[C@@H](NC(=O)OC(C)(C)C)c3ccccc3)C(C)=C1C2(C)C [Cabazitaxel (Jevtana)] | 24.8% and 36.9% | 36.7 | 7.53 | 5.43 | 8.88 | 4.79 | 7.39 | 16 |
| O=C(Nc1ccc(Br)cc1)c1c(O)cccc1O [Resorantel] | 17.7% and 15.3% | 19.6 | 38.7 | 39.3 | 17.5 | 11.8 | 4.86 | 14.2 |
| Nc1nc(N)c2nc(-c3ccccc3)c(N)nc2n1 [Triamterene] | – | 33 | 98.2 | 101 | 93.7 | 101 | 101 | 101 |
| CCc1ccc(-c2nc(CSCC(=O)NCCc3ccccc3)c(C)o2)cc1 | 89.7% and 94% | 94.9 | 84.1 | 99.9 | 87.5 | 96.8 | 74.5 | 91.2 |
| CC(Nc1nc(N2CCCC2)nc2ccccc12)c1ccccc1 (stereo not given) [Importazole] | – | 29.2 | 46.3 | 64.7 | 51.2 | 48.2 | 51.8 | 58.2 |
| C[C@@H](NC(=O)c1ncnc(N)c1Cl)c1ncc(C(=O)Nc2cc(C(F)(F)F)c(Cl)cn2)s1 | – | 51.4 | 54.7 | 58.1 | 86.1 | 95.3 | 66.9 | 69.8 |
| CC1=CCC2C(C1)C2(C)C (stereo not given) [3-Carene] | 104% and 96% | 106 | 101 | 103 | 100 | 106 | 101 | 112 |
| N#Cc1ccc([C@H]2CCc3cncn32)c(F)c1 | 103% and 100% | 88.2 | 100 | 113 | 99.5 | 101 | 95.9 | 94.6 |
| COc1ccc(-n2c(SCCCN3C(=O)c4cccc5cccc(c45)C3=O)nnc2-c2ccncc2)cc1 | 100% and 88.5% | 88.4 | 101 | 103 | 102 | 101 | 95.5 | 100 |
| NC(CO)C(=O)NNCc1ccc(O)c(O)c1O (stereo not given) [Benserazide HCl] | – | 80.2 | 103 | 95.5 | 85.3 | 71.6 | 94.2 | 99.5 |
| C=C1CCC[C@]2(C)C[C@]3(O)OC(=O)C(C)=C3C[C@@H]12 [Atractylenolide III] | 105% and 101% | 99.3 | 101 | 102 | 102 | 99 | 94.9 | 106 |
| CCS(=O)(=O)N1CCN(c2ccc(Nc3ncc(C(N)=O)c(NC4CC4)n3)cc2)CC1 | – | 63.2 | 65.2 | 63.1 | 7.8 | 8.15 | 12.1 | 15.5 |
